# Most compounds without a hit are left out; they make up all but 11% or so of the library.
# HP1b binding inh: HP1-beta chromodomain-methylated histone interaction inhibition | hit rate 0.56% among 390,000 | AlphaScreen HP1-beta / biotin-H3K9me3 peptide binding | Potency, µM (series often up to 114 µM), inactives show top-dose activity change, negative = inhibition, most hits filed as inhibitors; also: nearly all actives have a fitted effect of over 70% in size
#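 AlphaScreen: HP1-beta (50 nM) preformed 30 min with biotin-H3(1-18)K9me3 peptide (50 nM) in PBS pH 7.4, 0.01% Tween-20. Compound added for 30 min at RT, then streptavidin donor/nickel chelate acceptor beads (10 ug/mL) for 30 min.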
# BAZ2B inh: inhibitors of human BAZ2B bromodomain. AlphaScreen BAZ2B-H3K14Ac peptide displacement. Q9UIF8. AID 504333. Potency, µM (doses to about 114 µM), for the others: at the highest dose activity change, negative = inhibition, actives largely listed as inhibitors. hit rate 4.4% among 360,000; also: % is scaled to controls: 0 for no effect and ±100 for the full control effect; nearly all actives have a fitted effect of over 60% in size
#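 Compounds, titrated to a top concentration of 110 uM, were incubated 30 min at room temperature with preformed BAZ2B/acetyl-K14 H3 peptide complex (50 nM each). Proximity signal was measured by AlphaScreen after 20 min with beads.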
# JMJD2A Tudor inh: JMJD2A Tudor domain (human) inhibition; AID 504339; AlphaScreen JMJD2A-Tudor / H3K4me3 peptide binding; hit rate 4.4% among 390,000; Potency, µM (series often up to 114 µM), for the others: at the highest dose activity change, negative = inhibition, usual class: inhibitors; O75164; also: % is scaled to controls: 0 for no effect and ±100 for the full control effect; nearly all actives have a fitted effect of over 50% in size
# G9a block: inhibitors of human histone lysine methyltransferase G9a; Q96KQ7; G9a H3K9 monomethylation, AlphaScreen, 2 h; Potency, µM (series often up to 102 µM), without a hit: top-dose activity, negative = inhibition, usual class: inhibitors; hit rate 8.8% among 350,000; AID 504332; also: % is scaled to controls: 0 for no effect and ±100 for the full control effect; nearly all actives have a fitted effect of over 75% in size
#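 AlphaScreen detection with an anti-monomethyl H3K9 antibody quantified product after a 2 h room-temperature reaction containing 500 nM biotinylated H3K9 peptide, 20 µM SAM and 20 nM enzyme, which had been preincubated 15 min with compound.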
# VDR inhibitor: blocks the human vitamin D receptor | hit rate 0.93% among 400,000 | VDR-SRC2-3 peptide fluorescence polarization, 2 h | P11473 | AID 504847 | Potency, µM, for the others: max response, negative = inhibition, actives largely listed as inhibitors; also: % is scaled to controls: 0 for no effect and ±100 for the full control effect
#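 The screen uses fluorescence polarization to detect compounds that interfere with recruitment of the SRC2-3 coactivator peptide to VDR; plates are read after 2 h at room temperature.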
# PLK1 PBD inh: PLK1 (human) polo-box domain binding inhibition; P53350; Plk1 PBD binding of FITC phosphopeptide, fluorescence polarization; Potency, µM, for the others: max response, negative = inhibition, actives largely listed as inhibitors; hit rate 2.8% among 360,000; also: series mostly up to about 57 µM; % is scaled to controls: 0 for no effect and ±100 for the full control effect; nearly all actives have a fitted effect of over 65% in size
# Active calls of the source: *; ? = inconclusive; . = no result shown; ! = not active in a repeat; [ ] = remark or other dose. Calls follow the shape of the dose curve; as a rule, active = well fitted curve in the direction sought with a large enough effect; inconclusive = small, poorly fitted or top-dose-only effect, or another doubt; inactive = no such curve, though single readings can be large; an effect the other way counts as inactive or inconclusive. Potency is read from the fitted curve at half-maximal effect.
SMILES,HP1b binding inh,BAZ2B inh,JMJD2A Tudor inh,G9a block,VDR inhibitor,PLK1 PBD inh
CSc1ccc(CN2CCN(C(=O)c3ccc([N+](=O)[O-])cc3)CC2)cc1,?,50µM*,22µM*,.,-3%,-3%
CCN(Cc1nc(-c2ccc(C)cc2)no1)C(=O)c1ccco1,37%,3%,3%,?,-1%,-20%
COc1ccc(OCC(=O)NC(=O)c2ccccc2OC)c([N+](=O)[O-])c1,-2%,-37%,-25%,50µM*,8%,-1%
O=C(NCc1ccco1)C(=S)N1CCCC1,18%,-13%,0%,32µM*,-1%,-7%
Cc1cc(C(=O)O)c(=O)[nH]c1C,-5%,?,22µM*,71µM*,10%,-8%
Cc1cc(C)c(OCCN2CCOCC2)c(Cl)c1,?,?,28µM*,32µM*,-9%,-4%
COC(=O)[C@H](Cc1ccccc1)NC(=O)O[C@@H]1C(=O)c2cc(Br)ccc2O[C@H]1c1cccc(OC)c1,.,-28%,.,?,9%,.
CC[C@H](C)[C@@H]1NC(=O)c2cc([N+](=O)[O-])cc(I)c2SC[C@@H](C(N)=O)NC(=O)[C@H](CCCCN)NC1=O,1%,71µM*,?,8.9µM*,4%,-10%
CCCCCCCC1=CC2=CC(=O)C(C)(OC(C)=O)C(=O)C2=CN1CCc1ccccc1 (stereo not given),.,?,.,40µM*,.,.
Cc1ccc[n+](CC(=O)Nc2ccc(N(C)C)cc2)c1,18%,?,-33%,.,-21%,-11%
Cc1nc2ccccn2c1C(=O)NNC(=O)Nc1cccc(C(F)(F)F)c1,38%,-3%,-6%,.,7%,-10%
O=C1/C(=C/c2ccccc2)SC(=S)N1N1C(=O)C2CC2C1=O (stereo not given),-16%,-26%,-25%,25µM*,-25%,-22%
O=C(O)c1cn(C2CC2)c2cc(N3CCN(S(=O)(=O)c4ccc5c(c4)OCCO5)CC3)c(F)cc2c1=O,-19%,50µM*,?,5%[12.7 µM],0%,-3%
COCCN(Cc1cc2cc(C)c(C)cc2nc1Cl)C(=O)N1CCOCC1,14%,-13%,-14%,1%,12%,4%
Nc1ccc(C(=O)N2CCN(S(=O)(=O)c3ccc(Cl)s3)CC2)cc1[N+](=O)[O-],-3%,-32%,-26%,?,17%,0%
CN(C)c1ccc(NC(=O)c2cccc(N3C(=O)CCC3=O)c2)cc1,15%,-12%,-32%,40µM*,-5%,-10%
Cc1cc(=O)oc2cc(OCC(=O)N3CCOCC3)ccc12,-42%,-5%,79µM*,7.1µM*,-15%,27µM*
CC(=O)Nc1ccc(S(=O)(=O)Nc2cc(Cl)ccc2N2CCOCC2)cc1,8%,.,-25%,.,2%,-2%
CCOC(=O)C1C(=O)NC(SCC(=O)OC)=C(C#N)C1c1ccccc1OCC (stereo not given),46%,0%,-9%,0%[59 µM],2%,-11%
c1ccc(CCc2nn3c(Cn4nnc5ccccc54)nnc3s2)cc1,?,-7%,?,?,?,13µM*
Cc1nc2scc(C)n2c(=O)c1S(=O)(=O)NCC1CCN(Cc2ccc(Cl)cc2)CC1,-4%,-14%,-24%,23%[59 µM],-8%,19µM*
COc1ccc(NC(=O)Nc2cccs2)cn1,9%,-37%,-35%,35µM*,-18%,-25%
Cc1ccc(NS(=O)(=O)c2cc3c(cc2Cl)CCC(=O)N3)cc1C,.,.,-8%,.,.,.
CC1CCN(C(=O)c2ccc(NC(=O)c3nsc4ccccc34)cc2)CC1,21%[57 µM],2%,-15%,-2%[59 µM],-4%,.
CN1CCN(CCCN2c3ccccc3Sc3ccc(Cl)cc32)CC1,?,20µM*,45µM*,16µM*!,?,-2%
CCN=c1scc(-c2cccs2)n1/N=C/c1cc(OC)ccc1O,14µM*,13µM*,40µM*,?,-7%,-6%
Cc1ccc(NC(=O)CSc2nc(-c3cccs3)nc3cc(=O)[nH]n23)cc1C,-21%,50µM*,79µM*,25%[12.7 µM],-3%,.
COc1ccc(-c2csc(=NCCO)n2-c2ccccc2)cc1,?,32µM*,?,50µM*,-17%,-22%
COCCn1c(-c2ccc(NC(C)=O)cc2)nc2c1c(=O)[nH]c(=O)n2CC(C)C,-19%,4%,-11%,40%,-1%,-5%
COc1cccc(C2CCCN2Cc2nc(-c3cnccn3)no2)c1 (stereo not given),22%,-2%,-24%,.,2%,-17%
